Compound activity: PubChem BioAssay, Johns Hopkins Ion Channel Center
KCNQ2 inh – rat KCNQ2 potassium channel inhibitors, primary screen, cell-based, CHO-K1, FluxOR thallium flux, B-score; 310,000 tested, 1.1% active; AID 2156, 2009; 20 min; stronger effect = lower value; B-score at 10 µM; Potassium voltage-gated channel subfamily KQT member 2 (Rattus norvegicus), O88943;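 active means fluorescence ratio B-score at most minus 3 library SDs, with starting brightness B-score within 2 library SDs, cut at about -5.5 in these data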
KCNQ2 enhance – potentiators of rat KCNQ2 potassium channel; Potassium voltage-gated channel subfamily KQT member 2 (Rattus norvegicus), O88943; CHO-K1 KCNQ2, FluxOR thallium flux fluorescence; stronger effect = higher value; B-score at 10 µM; 310,000 tested, 0.54% active;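 active means fluorescence ratio B-score at least 3 SD of library B-scores, with initial fluorescence B-score within 3 of them, cut at about 5.3 in these data; same plate scores as AID 2156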;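 further: B-score of peak minus minimum over baseline fluorescence ratio after K+ and Tl+ stimulus; positive B-score means potentiation of KCNQ2 with more thallium influx and brighter signal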
Large screens that a line does not name were inactive. Rows were chosen to be rich in hits. Some 1.6% of all compounds tested hit in one or more screens of this group.

Cc1cc(NC(=O)CS(=O)(=O)c2cn(Cc3cccc(F)c3)c3ccccc23)no1	KCNQ2 inh -5.69
COc1ccc2ncc(S(=O)(=O)c3ccccc3)c(N3CCN(c4ccccc4)CC3)c2c1	none (no result: KCNQ2 enhance)
COC(=O)c1cn(NC(=O)c2cc([N+](=O)[O-])ccc2F)c(=O)c2ccccc12	none (no result: KCNQ2 enhance)
CCN(CC)S(=O)(=O)c1ccc(N2CCCCC2)c(NC(=O)/C=C/c2cc(OC)c(OC)c(OC)c2)c1	KCNQ2 inh -6.4
Cc1noc(C)c1CSc1ncnc2sc3c(c12)CCCCC3	KCNQ2 enhance 5.5
CCOC(=O)CC/C(=N\NC(N)=O)c1ccc(OC)c(Cl)c1	none (no result: KCNQ2 enhance)
COc1ccc(NC(=S)N(CCCN2CCOCC2)Cc2ccco2)cc1	none (no result: KCNQ2 enhance)
Cn1cnc(S(=O)(=O)NCc2ccc(Br)cc2)c1	none (no result: KCNQ2 enhance)
Cc1cccnc1Nc1nc(-c2ccc(O)cc2)cs1	none (no result: KCNQ2 enhance)
O=C(/C=C/c1ccc(Br)cc1)c1ccco1	none (no result: KCNQ2 enhance)
COc1ccc2cc(N=Cc3nc(-c4ccc(C)cc4)oc3O)cnc2c1	none (no result: KCNQ2 enhance)
Cc1cc(-c2n[nH]c(=S)n2-c2ccc(F)cc2)nn1C	KCNQ2 inh -6.3
CN1CCN(/N=C/c2c3ccccc3c(Cl)c3ccccc23)CC1	KCNQ2 inh -7.1
C=C(C)C1CCC(C)=C1COC(=O)Nc1ccccc1 (stereo not drawn)	KCNQ2 inh -5.9
C=C(C)c1cccc(C(C)(C)NC(=O)NC2CCN(Cc3ccccc3)CC2)c1	none
Cc1ccc(-c2cc(C(=O)NCCCn3ccnc3)c3ccccc3n2)s1	none (no result: KCNQ2 enhance)
CCOC(=O)C1=C(C)NC(=S)NC1c1ccc(-c2ccc(Cl)cc2)o1 (stereo not drawn)	KCNQ2 enhance 7.8
Nc1ccccc1NC(=O)NC(=O)c1ccccc1	none (no result: KCNQ2 enhance)
CN(C)C(=O)c1c2c(nc3ccccc13)CCCC2	none
CCOC(=O)C1(Cc2ccccc2)CCCN(Cc2cccc(C(C)=O)c2)C1 (stereo not drawn)	KCNQ2 inh -6.02
O=S(=O)(c1ccc(-c2ccon2)s1)N1CCN(c2ccncc2)CC1	none (no result: KCNQ2 enhance)
CCCn1cc(CN2CCC(Oc3ccc(C(=O)N4CCCC4)cc3)CC2)c(C)n1	none
CCOC(=O)N1CCC(N(CCCOC)C(=O)Nc2cccc(OC)c2)CC1	none (no result: KCNQ2 enhance)
CCOC(=O)NS(=O)(=O)c1ccc(CCNC(=O)c2cc(C)on2)cc1	none
N#CCc1ccc(Oc2ncccn2)cc1	none (no result: KCNQ2 enhance)
O=c1c2ccccc2c(-c2ccccc2)nn1Cc1c(Cl)cccc1Cl	KCNQ2 inh -5.82
CC(C)c1nnc(SCC(=O)NC2CCCC2)n1C	none (no result: KCNQ2 enhance)
O=S(=O)(Nc1ccc2ccccc2n1)c1ccc2c(c1)CCO2	none (no result: KCNQ2 enhance)
Cc1csc(SCC(=O)NC(C)c2ccc(F)cc2)n1 (stereo not drawn)	none
Cc1nn(C(C)(C)C)c(OC(=O)c2ccc3c(c2)OCO3)c1Sc1ccccc1	none (no result: KCNQ2 enhance)
O=C1OCCN1c1c(-c2ccccc2)c(-c2cccs2)nc2c(-c3ccccc3)cccc12	none (no result: KCNQ2 enhance)
CCOc1ccc(NS(=O)(=O)c2ccc(NC(C)=O)c(OC)c2)cc1	none (no result: KCNQ2 enhance)
C[C@@H](C(=O)NCCc1ccccc1)N1C(=O)N2CCc3c([nH]c4ccccc34)[C@@]2(C)C1=O	KCNQ2 inh -9.14
CC1(C)Cc2ccccc2C(CSc2ccccc2C(=O)O)=N1	KCNQ2 inh -6.05
Cc1ccc(-c2n[nH]c(=S)c3ccccc23)cc1S(=O)(=O)NCC1CCCO1 (stereo not drawn)	none
O=C1Cc2ccccc2C(c2ccc(Br)cc2)N1 (stereo not drawn)	KCNQ2 inh -6.27
COc1ccc(-c2cc(C(=O)Nc3cc(C)on3)c3ccccc3n2)c(OC)c1	none (no result: KCNQ2 enhance)
O=C(CCC(=O)N1CCN(S(=O)(=O)c2ccc(Cl)cc2)CC1)NC1CCCc2ccccc21 (stereo not drawn)	KCNQ2 inh -7.1
O=C(NC(=S)Nc1nc(-c2ccc(Br)cc2)cs1)c1ccco1	none
CCC1(c2ccc(Cl)cc2)NC(=S)N(c2ccc(C)cc2)N1 (stereo not drawn)	KCNQ2 enhance 17.2
N#Cc1ccc(NC(=O)N2CCC(c3nc4c(nnn4Cc4cccc(Cl)c4)c(=O)[nH]3)CC2)cc1	KCNQ2 inh -7.5
O=C(Nc1ccc(Br)cc1)c1ccc(-n2cnnn2)cc1	none
C[n+]1c2n(c3ccccc31)N=C(c1cc(C(C)(C)C)c(O)c(C(C)(C)C)c1)CS2	KCNQ2 inh -6.6
C/C(=N\Nc1nncc2ccccc12)c1ccc(O)cc1	none
COc1c(-c2ccc([N+](=O)[O-])cc2[N+](=O)[O-])c(=O)n(C)c(=O)n1C	none
O=C(CNCc1ccccc1)Nc1cccc(Cl)c1Cl	KCNQ2 inh -6
Cc1ccc(C(=O)COc2nc(C)nc3ccccc23)cc1	none
Cc1ccccc1NC(=O)OCCN1CCN(Cc2ccccc2)CCC1=O	KCNQ2 inh -6.3
CCN(CC)S(=O)(=O)c1cccc(-c2nnc(SC(C)C#N)n2Cc2ccccc2)c1 (stereo not drawn)	none (no result: KCNQ2 enhance)
CCn1cc(CNC(=O)CCc2nnc(CCC3CCCCC3)o2)cn1	none
COc1ccc(C(=O)N2c3ccccc3C=CC2C#N)cc1 (stereo not drawn)	none
COC(=O)c1c(NC(C)=O)sc2c1CCCC2	none (no result: KCNQ2 enhance)
CCOC(=O)c1c(-n2c(C)cc(C=O)c2C)sc2c1CCCC2	KCNQ2 inh -6.1
O=c1c2ccccc2nc(-c2ccc(Cl)cc2Cl)n1O	none
COc1cc2c(cc1OC)C(c1ccc(-c3ccccc3Cl)o1)=NCC2	KCNQ2 inh -8.3
C=CCOC(=O)/C(=C\c1cccc2ccccc12)NC(=O)c1ccccc1	KCNQ2 inh -5.8
O=C(N=C1SC2CS(=O)(=O)CC2N1Cc1ccccc1Cl)C1CCCO1 (stereo not drawn)	none
Cc1ccc(-n2c(SCc3cn4ccsc4n3)nc3ccccc3c2=O)cc1	KCNQ2 inh -5.6
CCC(=O)N1CCN(c2cc(N3CCN(C)CC3)c(F)cc2[N+](=O)[O-])CC1	none
Cc1ccc(C(C)C)c(OCC(=O)Nc2ccccc2N2CCN(C)CC2)c1	none (no result: KCNQ2 enhance)
Cc1nn(Cc2ccccc2)c(Cl)c1C(=O)OCc1nnc(-c2ccccc2)o1	none
Cc1ccc(S(=O)(=O)NCc2ccccc2)cc1C(=O)N1CCCCCCC1	none (no result: KCNQ2 enhance)
O=Cc1c(-c2ccccc2)cc2oc3ccccc3cc1-2	none
Cc1ccc(CNC(=O)[C@H](C)N2C(=O)N3CCc4c([nH]c5ccccc45)[C@@]3(C)C2=O)cc1	none
CN(C)c1ccc(C(c2ccc(N(C)C)cc2)c2ccc([N+](=O)[O-])cc2)cc1	KCNQ2 inh -6.6
Cc1ccccc1OCC(=O)Nc1ccc(C)c(S(=O)(=O)N2CCCCCC2)c1	KCNQ2 inh -6.1
CCc1cc(C(=O)OCC(=O)N2CCC(c3ccccc3)=N2)sc1C	none (no result: KCNQ2 enhance)
CCCCOC(=O)CSC1=C(C#N)C(c2ccccc2OCC)C(C#N)C(=O)N1 (stereo not drawn)	KCNQ2 enhance 7.1
CCCCc1c(C(=O)O)cc(OC)cc1C(=O)O	none
CC1(C)CC(=O)N(c2ccc(Cl)cc2Cl)C(=O)C1	none
O=C(Nc1ccnn1C1CCN(Cc2cccc(OCCO)c2)CC1)C1CCOC1 (stereo not drawn)	none
O=C(c1ccco1)N1CCN(Cc2cc(=O)c(OCc3ccc([N+](=O)[O-])cc3)co2)CC1	none
O=C(NCCc1cccnc1)C1CCC(=O)N(CCc2cccc(F)c2)C1 (stereo not drawn)	none
